From PubChem
Only some compounds are listed: those with a hit (about 12% of all), similar ones and a draw of the others.
Sfp inh = inhibitors of Bacillus subtilis Sfp phosphopantetheinyl transferase; Q9F4F7; Biochemical Sfp PPTase activity, qHTS; Potency, µM, usual class: inhibitors; hit rate 3.5% among 310,000;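 further: the enzyme is Sfp with the accession as filed and its product quenches rhodamine fluorescence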
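Buffer: 50 mM Hepes-Na pH 7.6, 10 mM MgCl2, 0.01% Nonidet P-40, 0.01% BSA. Enzyme 15 nM, pre-exposed to compound 15 min; substrates then added and fluorescence change tracked over 30 min.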
RORgamma inh = ROR gamma (mouse) transcription inhibition. P51450. Potency, µM (top dose mostly 53.6 µM), hits mostly inhibitors. Drosophila S2 Gal4-RORgamma UAS-luciferase reporter, 20 h. AID 2551. hit rate 5.4% among 310,000; further: nearly all actives have a fitted effect of over 60% in size
Target sequence (P51450 whole entry, looked up, the tested form may be a part): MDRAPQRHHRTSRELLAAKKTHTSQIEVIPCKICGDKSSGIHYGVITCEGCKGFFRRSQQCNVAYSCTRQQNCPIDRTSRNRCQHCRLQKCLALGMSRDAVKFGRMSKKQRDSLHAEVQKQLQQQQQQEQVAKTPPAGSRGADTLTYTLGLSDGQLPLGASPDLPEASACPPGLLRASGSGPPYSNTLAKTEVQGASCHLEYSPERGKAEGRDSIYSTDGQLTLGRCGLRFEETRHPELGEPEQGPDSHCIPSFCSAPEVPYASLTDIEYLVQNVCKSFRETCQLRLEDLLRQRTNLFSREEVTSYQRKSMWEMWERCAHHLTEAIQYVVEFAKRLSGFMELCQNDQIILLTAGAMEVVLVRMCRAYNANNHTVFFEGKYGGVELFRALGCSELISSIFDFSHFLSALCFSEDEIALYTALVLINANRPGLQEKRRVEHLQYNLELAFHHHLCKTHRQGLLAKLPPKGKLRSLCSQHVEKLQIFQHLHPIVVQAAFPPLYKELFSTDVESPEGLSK
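Using a luciferase readout, inhibitors were identified by reduced reporter activity in Drosophila cells coexpressing a copper-inducible Gal4–ROR gamma fusion and UAS-driven Photinus luciferase, incubated 20 hr after 700 uM copper sulfate.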
ALDH1A1 block = blocks purified human ALDH1A1 activity; Purified ALDH1A1, NADH fluorescence, propionaldehyde substrate; AID 1030; hit rate 7.3% among 220,000; Potency, µM (doses to about 75.3 µM), most hits filed as inhibitors; P00352; active means well fitted inhibition curve with a large enough effect, not every such curve was filed as active; inconclusive means small, poorly fitted or top-dose-only effect, or another doubt; inactive means no such curve, though single readings can be large or run the other way
Gal4-VP16 FLuc = Gal4-VP16 reporter inhibition counter-screen; Drosophila S2 Gal4-VP16 UAS-luciferase, luminescence, 20 h; Potency, µM (doses to about 53.6 µM), usual class: inhibitors; hit rate 3.5% among 310,000; AID 2546;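 further: Gal4-VP16 expression switched on by copper sulfate through the metallothionein promoter; nearly all actives have a fitted effect of over 50% in size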
PLK1 PBD inh = PLK1 (human) polo-box domain binding inhibition; P53350; Plk1 PBD binding of FITC phosphopeptide, fluorescence polarization; Potency, µM, hits mostly inhibitors; hit rate 2.8% among 360,000; further: series mostly up to about 57 µM; nearly all actives have a fitted effect of over 65% in size
A number is an active result; ! = a repeat was not active; [ ] = remark or other dose. Unless noted, the call rests on the fitted dose curve; in most records, active means well fitted curve in the direction sought with a large enough effect; inconclusive means small, poorly fitted or top-dose-only effect, or another doubt; inactive means no such curve, though single readings can be large; an effect the other way counts as inactive or inconclusive.

For O=S(=O)(c1ccc(NC(=S)Nc2ccc3c(c2)OCO3)cc1)N1CCOCC1 the results were Sfp inh inactive, RORgamma inh inactive, ALDH1A1 block 22µM, Gal4-VP16 FLuc inactive and PLK1 PBD inh inactive.
CC(C)(C)OC(=O)N/N=C/c1cccn1-c1ccc([N+](=O)[O-])cc1 was read as Sfp inh inactive, RORgamma inh inactive, ALDH1A1 block inconclusive, Gal4-VP16 FLuc inactive and PLK1 PBD inh inactive.
Screening COc1ccc(C(=O)c2coc3ccc(O)c(CN4CCOCC4)c23)cc1 returned Sfp inh inactive, RORgamma inh inactive, ALDH1A1 block inactive, Gal4-VP16 FLuc inactive and PLK1 PBD inh inactive.
`CCCCCCCSc1ncnc2[nH]ncc12` gave PLK1 PBD inh inactive.
C[C@@H]1CN([C@@H](C)CO)C(=O)c2cc(N(C)C)ccc2O[C@@H](C)CCCCO[C@@H]1CN(C)Cc1ccc2c(c1)OCO2 was read as PLK1 PBD inh inactive.
`Cc1cccc(C2N(c3ccc(F)cc3)C(=O)C3CCCN32)c1` (centres undefined) gave PLK1 PBD inh inactive.
Screening COc1ccc(/C=N/NC(=O)c2nnn(-c3nonc3N)c2-c2cccc(OC)c2)cc1 returned Sfp inh inactive, RORgamma inh inactive, Gal4-VP16 FLuc inactive and PLK1 PBD inh inactive.
For O=C1c2ccccc2C(c2nnnn2Cc2ccccc2)N1C1CC1 (centres undefined) the results were PLK1 PBD inh inactive.
Screening CCOC(=O)/C(C#N)=C/c1cc(C)n(-c2ccc(C)cc2)c1C returned Sfp inh inactive, RORgamma inh inactive, ALDH1A1 block 11µM, Gal4-VP16 FLuc inactive and PLK1 PBD inh inactive.
For COc1ccc(S(=O)(=O)N2CCOCC2)cc1NC(=O)CSc1n[nH]c(C(C)C)n1 the results were Sfp inh 25µM, RORgamma inh inactive, ALDH1A1 block 25µM, Gal4-VP16 FLuc inactive and PLK1 PBD inh 27µM.
For CN=c1scc(-c2ccc(F)cc2)n1/N=C/c1ccc(O)c(O)c1 the results were Sfp inh 56.2µM, RORgamma inh 0.112µM, ALDH1A1 block inconclusive, Gal4-VP16 FLuc 0.794µM and PLK1 PBD inh inactive.
`CCOC(=O)c1ccc(-n2c(N)c(C(=O)NCc3ccco3)sc2=S)cc1` gave Sfp inh 35µM, RORgamma inh inactive, ALDH1A1 block 18µM, Gal4-VP16 FLuc inactive and PLK1 PBD inh 24µM.
`COCCn1c(SCC(=O)Nc2ccc(F)cc2F)nc2c([nH]c3ccccc32)c1=O` gave Sfp inh inactive, RORgamma inh inactive, Gal4-VP16 FLuc inactive and PLK1 PBD inh inactive.
For CCOc1ccc(-c2nnc(-c3ccccc3)o2)cc1 the results were Sfp inh inactive, RORgamma inh 10µM, ALDH1A1 block inconclusive, Gal4-VP16 FLuc inconclusive and PLK1 PBD inh inactive.
For O=[N+]([O-])c1ccc(-c2cn(-c3ccccc3F)c(=S)[nH]2)cc1 the results were Sfp inh inconclusive, RORgamma inh inconclusive, ALDH1A1 block inactive, Gal4-VP16 FLuc inactive and PLK1 PBD inh inactive.
`N#Cc1cccc(-c2ccc3ncnc(NCCN4CCOCC4)c3c2)c1` gave Sfp inh inactive, RORgamma inh inactive, ALDH1A1 block inactive and Gal4-VP16 FLuc inactive.
For COCCn1nnnc1C(c1cccs1)N1CCN2CCCC2C1 (centres undefined) the results were Sfp inh inactive, RORgamma inh inactive, ALDH1A1 block inactive, Gal4-VP16 FLuc inconclusive and PLK1 PBD inh 18.9µM.
`Clc1ccc2nc(-c3ccc4c(c3)OCO4)cn2c1` gave Sfp inh inactive, RORgamma inh 5µM, ALDH1A1 block inconclusive, Gal4-VP16 FLuc 8.9µM and PLK1 PBD inh inactive.
Screening COc1ccc(-c2nnc3sc(C(C)N4C(=O)c5ccccc5C4=O)nn23)cc1 (centres undefined) returned Sfp inh inactive, RORgamma inh inactive, ALDH1A1 block inactive, Gal4-VP16 FLuc inactive and PLK1 PBD inh 24µM.
Screening Cc1cccc(C)c1Nc1cn[nH]c1 returned PLK1 PBD inh inactive.
Screening COC(=O)c1ccccc1S(=O)(=O)N1CCC(C(=O)OCC(=O)c2ccccc2OC)CC1 returned PLK1 PBD inh inactive.
For O=[N+]([O-])c1cccc(-c2csc(N/N=C/c3cccc(O)c3)n2)c1 the results were Sfp inh 50µM, RORgamma inh inactive, ALDH1A1 block inactive, Gal4-VP16 FLuc inactive and PLK1 PBD inh inactive.
COc1ccc([C@@H]2CC=C(C(=O)O)[C@H](c3ccc(C(C)(C)C)cc3)N2S(=O)(=O)c2ccc(C)cc2)cc1OC was read as PLK1 PBD inh inactive.
Screening Cc1ccc(NC(=O)CC(C)S(=O)(=O)c2ccc3c(c2)NC(=O)CO3)cc1C (centres undefined) returned Sfp inh inactive, RORgamma inh inactive, Gal4-VP16 FLuc inactive and PLK1 PBD inh 23.8µM.
`COc1ccc(CCNC(=O)C(=O)NCc2ccc(C)cc2)cc1OC` gave Sfp inh inactive, RORgamma inh inactive, ALDH1A1 block 3.2µM, Gal4-VP16 FLuc inactive[0.365 µM] and PLK1 PBD inh inactive.
`CCn1c(=O)c(C(=O)NNC(=O)c2ccccc2)c(O)c2ccccc21` gave Sfp inh inactive, RORgamma inh inconclusive, Gal4-VP16 FLuc inconclusive and PLK1 PBD inh inactive.
`O=C(Cc1ccc(NC(=O)C2CCCN(C(=O)CCc3ccccc3)C2)cc1)Nc1cccc(C(=O)N2CCCC2)c1` (centres undefined) gave PLK1 PBD inh inactive.
`Cn1c(=O)c2c(nc(N3CCCCCC3)n2CCSc2nc3ccccc3o2)n(C)c1=O` gave Sfp inh inactive, RORgamma inh inactive, ALDH1A1 block 4.47µM, Gal4-VP16 FLuc inactive and PLK1 PBD inh inactive.
`OCC#CCSc1nnc(-c2ccc(Br)cc2)o1` gave Sfp inh inactive, RORgamma inh inconclusive, ALDH1A1 block inactive, Gal4-VP16 FLuc inconclusive and PLK1 PBD inh inactive.
Cc1nc(CS(=O)(=O)c2ccc(Cl)cc2)cc(Sc2ccc(Cl)cc2)n1 was read as Sfp inh inactive, RORgamma inh inconclusive, ALDH1A1 block inconclusive, Gal4-VP16 FLuc 11µM and PLK1 PBD inh inactive.
For N/C(=N\OS(=O)(=O)c1ccc2ccccc2c1)c1ccccn1 the results were Sfp inh 63µM, RORgamma inh inactive, ALDH1A1 block inconclusive, Gal4-VP16 FLuc inactive and PLK1 PBD inh inactive.
For CC(=O)c1cccc(-n2c(CCC(=O)O)ccc2-c2cccs2)c1 the results were Sfp inh 8.9µM, RORgamma inh inconclusive, ALDH1A1 block 7.9µM, Gal4-VP16 FLuc inconclusive and PLK1 PBD inh inactive.
For c1ccc(-n2c(SCc3ccncc3)nnc2-c2ccco2)cc1 the results were Sfp inh 28µM, RORgamma inh inconclusive, ALDH1A1 block 10µM, Gal4-VP16 FLuc inactive and PLK1 PBD inh inactive.
Screening CCC(C)C(=O)N1CCc2cc(-c3csc(N)n3)ccc21 (centres undefined) returned Sfp inh inactive, RORgamma inh inactive, ALDH1A1 block inconclusive, Gal4-VP16 FLuc inactive and PLK1 PBD inh inactive.
`c1ccc(CNc2cc(-c3cccnc3)ncn2)cc1` gave Sfp inh inactive, RORgamma inh inactive, ALDH1A1 block inconclusive and Gal4-VP16 FLuc inactive.
For O=C(Oc1c(Cl)cc(Cl)c2cccnc12)c1ccco1 the results were Sfp inh inactive, RORgamma inh 0.282µM, ALDH1A1 block inconclusive, Gal4-VP16 FLuc inconclusive and PLK1 PBD inh inactive.
